According to PubChem BioAssay (Tox21):
“And” between values parts separate entries of the source, which are not always exact repeats. Equal entries are not always repeated. Results filed as inconclusive are left out. A structure can be active in one record and inactive in another. The source made the active and inactive calls. The call rests on the fitted dose curve.

Biological target: Thyrotropin receptor (Homo sapiens) (UniProt P16473)
Test: qHTS assay to identify small molecule agonists of the thyroid stimulating hormone receptor (TSHR) signaling pathway (AID 1224843); further: nearly all actives have a fitted effect of over 45% in size
Conditions: TSHR-HEK293 cells, cAMP HTRF, agonist mode, 30 min; series mostly up to 92.4 µM; activation: at the top concentration
Summary of the method: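 TSHR-HEK293 cells in agonist mode, 30 min room-temperature step, then cAMP measured by competitive HTRF (cAMP-d2 with anti-cAMP cryptate) after 1 h at room temperature. Tested at 15 concentrations in triplicate.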
On the % scale 0 is the no-effect control and ±100 the full control effect; potency means the concentration at half of the fitted maximal effect.

Chain of Thyrotropin receptor (Homo sapiens) (P16473 whole entry, looked up): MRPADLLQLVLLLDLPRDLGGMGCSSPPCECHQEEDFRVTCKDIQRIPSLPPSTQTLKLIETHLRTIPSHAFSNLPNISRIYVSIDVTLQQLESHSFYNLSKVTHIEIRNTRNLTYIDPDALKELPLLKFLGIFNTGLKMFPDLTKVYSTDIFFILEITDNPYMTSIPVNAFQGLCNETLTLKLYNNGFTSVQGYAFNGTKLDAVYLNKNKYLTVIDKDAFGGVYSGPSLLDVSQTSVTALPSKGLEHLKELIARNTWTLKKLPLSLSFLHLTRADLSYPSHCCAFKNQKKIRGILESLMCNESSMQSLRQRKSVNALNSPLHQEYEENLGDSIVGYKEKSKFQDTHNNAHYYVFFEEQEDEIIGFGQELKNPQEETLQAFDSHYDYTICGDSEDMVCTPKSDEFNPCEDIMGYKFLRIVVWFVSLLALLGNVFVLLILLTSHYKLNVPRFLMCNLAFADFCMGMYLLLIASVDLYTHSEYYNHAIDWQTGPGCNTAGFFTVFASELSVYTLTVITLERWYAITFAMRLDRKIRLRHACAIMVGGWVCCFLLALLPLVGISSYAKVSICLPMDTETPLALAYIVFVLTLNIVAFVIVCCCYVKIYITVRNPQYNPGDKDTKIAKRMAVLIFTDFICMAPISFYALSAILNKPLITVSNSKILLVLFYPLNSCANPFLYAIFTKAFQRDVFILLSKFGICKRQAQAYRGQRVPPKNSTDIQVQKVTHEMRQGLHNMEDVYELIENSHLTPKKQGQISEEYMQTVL

Compound | activation | Potency
CCCOC(=O)Cc1ccc(OCC(=O)N(CC)CC)c(OC)c1 | -0.741% [at 42.5 µM] (inactive) | –
O=C(Cl)C(Cl)Cl | 16.1% (inactive) | –
CC[C@H](N)c1ccccc1 | 0.118% (inactive) | –
CC(O)CCl (stereo not given) | -15.5% (inactive) | –
CCCCCCCC(=O)Cl | -13.3% (inactive) | –
CCCCCCCCBr | 1.29% (inactive) | –
O=C(O)C(Cl)Br (stereo not given) | -7.47% (inactive) | –
COC1=CC(=O)O[C@@H](/C=C/c2ccccc2)C1 | -18.7% (inactive) | –
ClCCN1CCCC1 | 2.32% [at 42.5 µM] (inactive) | –
C=CC=O | 16.9% (inactive) | –
O=C(O)c1c(Cl)ccc2cc(Cl)cnc12 | 0.0799% (inactive) | –
CS(=O)(=O)Cl | 0.0209% (inactive) | –
CCOC(=O)CC(SP(=S)(OC)OC)C(=O)OCC (stereo not given) | – | inactive
[O-][Br+2]([O-])O | -1.75% [at 42.5 µM] (inactive) | –
Cc1cccc2sc3nncn3c12 | 10.6% (inactive) | –
CN1C(=O)COc2c(C(=O)NC3CN4CCC3CC4)cc(Cl)cc21 (stereo not given) | 8.5% [at 42.5 µM] (inactive) | –
CCN(CCO)CCO | -10.4% (inactive) | –
CON(C)C(=O)Nc1ccc(Br)cc1 | 2.28% (inactive) | –

Compound | activation | Potency
N=C(N)[Se] | -9.26% (inactive) | –
ClC1=C(Cl)C2(Cl)C(CBr)CC1(Cl)C2(Cl)Cl (stereo not given) | – | 4.33 µM (active) and 10.6 µM (active)
CN(C)CCN(C)C | -1.14% (inactive) | –
CC(C)(O)C(Cl)(Cl)Cl | 1.11% [at 42.5 µM] (inactive) | –
C/C(=N\NC(=O)Nc1cc(F)cc(F)c1)c1ncccc1C(=O)O | – | inactive
C1CN2CCC1CC2 | -0.251% [at 42.5 µM] (inactive) | –
CCOC1Oc2ccc(OS(C)(=O)=O)cc2C1(C)C (stereo not given) | -0.131% (inactive) | –
O=CCCl | -6.75% (inactive) | –
CC#Cc1cc(C)nc(Nc2ccccc2)n1 | 12.4% (inactive) | –
CCOC(=O)CCl | 2.38% (inactive) | –
CNC(=O)O/N=C(/CSC)C(C)(C)C | 11% (inactive) | –
CCOC(=O)Nc1cccc(OC(=O)Nc2ccccc2)c1 | -0.951% (inactive) | –
CCN[C@H](C)Cc1cccc(C(F)(F)F)c1 | 6.36% (inactive) | –
CC(C)[C@]12CC(=O)[C@H](C)[C@H]1C2 | -7.58% (inactive) | –
O=C1CCCCC1Cl (stereo not given) | -0.332% (inactive) | –
[P]#[In] | 2.07% (inactive) | –
CC(C)(C)C(=O)C(Cl)Cl | -1.38% (inactive) | –

Tested on: not listed separately
Test: qHTS assay to identify small molecule agonists of the hypoxia (HIF-1) signaling pathway - cell viability counter screen (AID 1224844); further: nearly all actives have a fitted effect of over 50% in size
Conditions: HRE-bla ME-180 viability, CellTiter-Glo luminescence, 17 h; series mostly up to 76.8 µM; activity change, negative = cytotoxicity: at the top concentration
Summary of the method: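 Multiplexed with the HRE beta-lactamase assay, this viability read used CellTiter-Glo luminescence (30 min, RT) on HRE-bla ME-180 cells treated 17 hrs with compounds in 0.5% dialyzed FBS medium.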

Compound | activity change, negative = cytotoxicity | Potency
CCCOC(=O)Cc1ccc(OCC(=O)N(CC)CC)c(OC)c1 | 2.74% [at 35.3 µM] (inactive) | –
O=C(Cl)C(Cl)Cl | 2.21% (inactive) | –
CC[C@H](N)c1ccccc1 | 3.63% (inactive) | –
CC(O)CCl (stereo not given) | 2.31% (inactive) | –
CCCCCCCC(=O)Cl | -13.7% (inactive) | –
CCCCCCCCBr | -9.93% (inactive) | –
O=C(O)C(Cl)Br (stereo not given) | 3.51% (inactive) | –
COC1=CC(=O)O[C@@H](/C=C/c2ccccc2)C1 | 4.36% (inactive) | –
ClCCN1CCCC1 | 3.29% [at 35.3 µM] (inactive) | –
C=CC=O | 3.92% (inactive) | –
O=C(O)c1c(Cl)ccc2cc(Cl)cnc12 | 8.53% (inactive) | –
CS(=O)(=O)Cl | 5.43% (inactive) | –
CCOC(=O)CC(SP(=S)(OC)OC)C(=O)OCC (stereo not given) | – | 49 µM (active) and inactive
[O-][Br+2]([O-])O | 6.38% [at 35.3 µM] (inactive) | –
Cc1cccc2sc3nncn3c12 | 3.95% (inactive) | –
CN1C(=O)COc2c(C(=O)NC3CN4CCC3CC4)cc(Cl)cc21 (stereo not given) | -1.3% [at 35.3 µM] (inactive) | –
CCN(CCO)CCO | 0.533% (inactive) | –
CON(C)C(=O)Nc1ccc(Br)cc1 | -9.04% (inactive) | –

Compound | activity change, negative = cytotoxicity | Potency
N=C(N)[Se] | -5.1% (inactive) | –
ClC1=C(Cl)C2(Cl)C(CBr)CC1(Cl)C2(Cl)Cl (stereo not given) | 11.5% [at 35.3 µM] (inactive) | –
CN(C)CCN(C)C | -0.178% (inactive) | –
CC(C)(O)C(Cl)(Cl)Cl | 2.73% [at 35.3 µM] (inactive) | –
C/C(=N\NC(=O)Nc1cc(F)cc(F)c1)c1ncccc1C(=O)O | – | inactive
C1CN2CCC1CC2 | 0.0541% [at 35.3 µM] (inactive) | –
CCOC1Oc2ccc(OS(C)(=O)=O)cc2C1(C)C (stereo not given) | 14.7% (inactive) | –
O=CCCl | -0.865% (inactive) | –
CC#Cc1cc(C)nc(Nc2ccccc2)n1 | 18% (inactive) | –
CCOC(=O)CCl | 5.14% (inactive) | –
CNC(=O)O/N=C(/CSC)C(C)(C)C | -0.686% (inactive) | –
CCOC(=O)Nc1cccc(OC(=O)Nc2ccccc2)c1 | -19.8% (inactive) | –
CCN[C@H](C)Cc1cccc(C(F)(F)F)c1 | 7.76% (inactive) | –
CC(C)[C@]12CC(=O)[C@H](C)[C@H]1C2 | 10.2% (inactive) | –
O=C1CCCCC1Cl (stereo not given) | 6.38% (inactive) | –
[P]#[In] | 6% (inactive) | –
CC(C)(C)C(=O)C(Cl)Cl | 0.0006% (inactive) | –
